# Out of some 3,600 compounds screened, about 900 (25%) were called active. No rule for the calls is given here. Not all results are given here. Entries with a potency or affinity are not part of this list.
# Biological target: Protein Tat (Human immunodeficiency virus type 1 group M subtype B (isolate HXB2)) (UniProt P04608)
# Test: inhibitors of Tat binding to TAR RNA, dose response, counter-screen for Vif-APOBEC3G degradation inhibitor project, biochemical, fluorescence polarization, FAM-labeled TAR RNA (AID 1117361)
# Settings: outcome: dose series up to 100 µM unless noted; series mostly up to 100 µM
row,SMILES,outcome
1,O=C(CN1CCN(c2ccccc2O)CC1)Nc1ccc2c(c1)CCC2,inactive
2,O=[N+]([O-])c1ccc(NCCCNS(=O)(=O)c2ccc(Cl)cc2)c(Cl)c1,inactive
3,COc1cc([N+](=O)[O-])c(N2CCOCC2)c([N+](=O)[O-])c1OC,inactive
4,O=S(=O)(NCC1CCCO1)c1cc(Br)c(Br)s1 (stereo not given),inactive
5,CCCOC(=O)/C(C(N)=NCc1ccccc1)=C(\O)OCCC,inactive
6,O=C1CCCC2=C1C(c1cccs1)n1ncnc1N2 (stereo not given),inactive
7,Cc1cc(C)n2nc(SCC(=O)Nc3ccc(F)cc3)nc2n1,inactive
8,Cc1nnc(NCCc2ccccc2)n(N)c1=O,inactive
9,O=C(NCC(c1ccco1)N1CCCC1)c1cccc(S(=O)(=O)N2CCCCC2)c1 (stereo not given),inactive
10,O=C(CCOc1ccccc1)NCC(c1ccco1)N1CCCCC1 (stereo not given),inactive
11,Nc1nc(Nc2ccccc2)sc1C(=O)c1ccccc1,inactive
12,COCCN(Cc1cc2ccccc2[nH]c1=O)C(=O)c1ccccc1OC,inactive
13,CCc1ccc2c(c1)cc(C)c1nnc(SCC(=O)Nc3cc(OC)c(OC)cc3C(=O)O)n12,inactive
14,C=CCOc1ccc(Br)cc1/C=N/O,inactive
15,Cc1cccc(C)c1NC(=O)CS(=O)CC(=O)NC1CCN(Cc2ccccc2)CC1 (stereo not given),inactive [at 50 µM]
16,CCOC(=O)CC(=O)CSc1ncc(C(=O)OCC)c(N)n1,inactive
17,CCOC(=O)c1ccc(-n2ncc(C(=O)OCC)c2N)cc1,inactive
18,COc1ccc2cc(C3(C)NC(=O)N(CC(=O)Nc4c(C)n(C)n(-c5ccccc5)c4=O)C3=O)ccc2c1 (stereo not given),inactive
19,O=S(=O)(/C=C/c1ccccc1)N1CCN(c2ccc(F)cc2)CC1,inactive
20,CC(=O)Nc1cccc(C(=O)NC(C)c2ccc(S(N)(=O)=O)cc2)c1 (stereo not given),inactive
21,CCCN(CCC)CCCNc1ccc2nnc(-c3ccc(F)cc3)n2n1,inactive
22,CCOC(=O)C1CCN(C(=O)c2ccc(OC)cc2OC)CC1,inactive
23,CCOC(=O)C1CCN(C(=O)C2CCN(S(=O)(=O)c3cc(Cl)ccc3Cl)CC2)CC1,inactive
24,CCOC(=O)c1ccc(N2C(=O)c3n[nH]c(C)c3C2c2ccc(OC)cc2OC)cc1 (stereo not given),inactive

row,SMILES,outcome
1,CCC1SC2=NC(C)=C(C(=O)OC)C(c3ccc(C(=O)OC)cc3)N2C1=O (stereo not given),inactive
2,CC1=NN(C(=O)c2csc(C)c2)C(O)(C(F)(F)F)C1 (stereo not given),inactive
3,CCCC(=O)Nc1cccc(-c2nc3ccccc3o2)c1,inactive
4,Brc1ccccc1Cn1c(-c2cncs2)nc2ccccc21,inactive
5,O=C(CNS(=O)(=O)c1ccc2ccccc2c1)Nc1ccc(F)c(F)c1F,inactive
6,CC(C)(C)CN1CCNC(=O)C1CC(=O)NCCc1ccccc1C(F)(F)F (stereo not given),inactive
7,COc1cccc(CN2CCNC(=O)C2CC(=O)NCCn2nc(C)cc2C)c1OC (stereo not given),inactive
8,Cc1nc2nc(C)c(CCC(=O)N3CCN(c4ccccc4)CC3)c(C)n2n1,inactive
9,O=C(CSc1ccccc1)N1CCN(c2ccccc2)CC1,inactive
10,COc1cccc(/C=N/n2c(-c3cc(C)[nH]n3)n[nH]c2=S)c1,inactive
11,Cc1nc2scc(-c3ccccc3)c2c(=O)n1/N=C/c1ccco1,inactive
12,C(=N\Nc1nncn1/N=C/c1ccco1)/c1ccco1,inactive
13,Cn1ccnc1SCC(=O)c1ccc(Br)cc1,inactive
14,CCO[C@H]1OC(C(=O)NCc2ccccc2)=C[C@@H](c2coc3ccccc3c2=O)[C@@H]1CCCO,inactive
15,C/C(N)=C(/C#N)C(=O)COC(=O)CCSc1ccccc1,inactive
16,CCN(CC)Cc1cc(Nc2c3ccccc3nc3c4ccccc4n(C)c23)cc(CN(CC)CC)c1O,inactive
17,Clc1ccc(-n2ncc3c(NCc4ccccn4)ncnc32)cc1,inactive
18,COc1ccccc1C(C#N)N1N=C(C)CC1(C)C (stereo not given),inactive
19,CSc1nc2ccc3nc(NC(=O)c4ccccc4)sc3c2s1,inactive
20,CCOc1ccc(C(=O)NC(=S)Nc2ccc(N3CCC(C)CC3)cc2)cc1[N+](=O)[O-],inactive
21,CCCCN(C(=O)c1ccccc1OCc1ccc(F)cc1)c1c(N)n(CC(C)C)c(=O)[nH]c1=O,inactive
22,CC(C)c1ccc(SCc2noc(C(=O)NCC3CCCO3)c2C(=O)O)cc1 (stereo not given),inactive
23,CCN1C(=O)/C(=C/N2CC(C)CC(C)C2)SC1=S (stereo not given),inactive
24,Cc1ccccc1N1C(=O)C2ON(c3ccccc3)C(c3cccnc3)C2C1=O (stereo not given),inactive

row,SMILES,outcome
1,CC1=CCC(/C=N\Nc2nnc3c(n2)[nH]c2ccccc23)CC1 (stereo not given),inactive
2,CCOC(=O)c1nc2sc(C)c(C)c2c(=O)[nH]1,inactive
3,CCN1C(=O)c2ccccc2S(=O)c2ccc(C(=O)N3CCCC3)cc21 (stereo not given),inactive
4,Cc1cccc(N2CCN(CC(=O)NCC3CCCCC3)CC2)c1C,inactive
5,Nc1nc(-c2ccc(F)cc2)cc(C(F)(F)F)n1,inactive
6,O=C(CN1C(=O)c2ccccc2C1=O)OC(C(=O)c1ccc(Cl)cc1)c1ccccc1 (stereo not given),inactive
7,COc1ccc(NC(=O)c2ccccc2NC(=O)CSc2ccc(Cl)cc2)cc1,inactive
8,Cc1cc(NC(=O)c2ccccc2F)n(-c2nc3ccccc3[nH]2)n1,inactive
9,CC(C)(C)NC(=O)NC(=O)COc1ccccc1C#N,inactive
10,CC1CN(C(=O)N[C@@H](Cc2ccccc2)C(=O)O)CC(C)O1 (stereo not given in full),inactive
11,Cc1ccc(CC(NC(=O)c2ccccc2)C(=O)NC(C)C(=O)O)cc1 (stereo not given),inactive
12,O=C(CSc1nc2ccccc2c(=O)n1NC(=O)Cc1ccccc1)NCc1ccccc1,inactive
13,C=C(Br)Cn1c(CC)nc2ccccc21,inactive
14,COC(=O)Cc1cc(=O)n2[nH]c(C)cc2n1,inactive
15,CCOC(=O)Cc1csc(N/N=C\c2cccc(Br)c2)n1,inactive
16,CC(=O)N1CCc2cc(S(=O)(=O)NCCC(=O)Nc3cc(C)cc(C)c3)ccc21,inactive
17,Oc1ccccc1-c1cc(C(F)(F)C(F)F)[nH]n1,inactive
18,OC(CN1CCN(c2ccccc2)CC1)c1ccc2c(c1)CCN2 (stereo not given),inactive
19,CCc1ccc(-c2nc(SCC(=O)c3c(N)n(C4CC4)c(=O)[nH]c3=O)n[nH]2)cc1,inactive
20,O=C(COC(=O)Cc1ccc(Cl)cc1)NCc1ccco1,inactive
21,COc1ccc(CC(=O)OCC(=O)NCc2ccco2)cc1OC,inactive
22,COc1cc(C(=O)Nc2ccc(N3CCCS3(=O)=O)cc2)c([N+](=O)[O-])cc1OC,inactive
